The values that follow come from PubChem BioAssay (NCATS).

Structures are written as SMILES. Results filed as inconclusive are left out. Where a call stands in place of a potency, no number is given. Calls of active or inactive are those of the source. The call rests on the fitted dose curve; in most records, active means well fitted inhibition curve with a large enough effect; inconclusive means small, poorly fitted or top-dose-only effect; inactive means flat fitted curve, though single readings scatter.

The subject of this assay is Zika virus NS2B-NS3 protease. Briefly: Primary screen GU AMC qHTS for Zika virus inhibitors (AID 1347154). Further: nearly all actives have a fitted effect of over 70% in size. Conditions: Zika NS2B-NS3 unlinked protease, AMC fluorogenic substrate; series mostly up to 54.1 µM. The method in brief: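 Unlinked Zika NS2B hydrophilic domain/NS3 protease domain noncovalent complex (25 nM final) in 10 mM Tris-HCl pH 8.0, 0.01% Tween 20, with AMC peptide substrate. Fluorescence (ex 340, em 450 nm) change over 15 min, room temperature; percent inhibition fitted to 4-parameter Hill equation.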
(Quantitative high-throughput screening tests each substance at several concentrations.)
`CC(C)N(CCCNC(=O)Nc1ccc(C(C)(C)C)cc1)C[C@H]1O[C@@H](n2cc(Br)c3c(N)ncnc32)[C@H](O)[C@H]1O`: the Potency entry was “inactive”. The result for `CCCCC(C)(C)[C@H](O)C=C[C@H]1[C@H](O)CC(=O)[C@H]1CC=CCCCC(=O)O` reads “inactive”; that for `OC[C@H]1O[C@@H](OCCc2ccc(O)cc2)[C@H](O)[C@@H](O)[C@H]1O`, “inactive”; that for `O=c1[nH]c(=O)n([C@H]2C[C@@H](O)[C@@H](CO)O2)cc1I`, “inactive”. The same measure for `COc1ccnc(CS(=O)c2nc3ccc(OC(F)F)cc3[nH]2)c1OC` (stereo not given): “inactive”. The same measure for `CCC(=O)NCC[C@@H]1CCc2ccc3c(c21)CCO3`: “inactive”.

As for `N=C1SC(=Cc2ccc(-c3ccc4c(c3)C(=O)NC4=O)o2)C(=O)N1c1ccc(Br)cc1`, the Potency result was “inactive”. The result for `CO[C@H]1O[C@@H]2O[C@@]3(C)CC[C@@H]4[C@@H](C)CC[C@@H]([C@H]1C)[C@@]24OO3` reads “inactive”. As for `CC[C@H](C)C(=O)O[C@H]1C[C@H](O)C=C2C=C[C@H](C)[C@H](CC[C@@H](O)C[C@@H](O)CC(=O)O)[C@H]21`, the Potency result is “inactive”.

With `CCC(=C(CC)c1ccc(O)cc1)c1ccc(O)cc1`, the Potency result is “inactive”.
